Tau fibril FP – qHTS for Inhibitors of Tau Fibril Formation, Fluorescence Polarization. Microtubule-associated protein tau (Homo sapiens), P10636. K18 P301L tau heparin fibrillization, Alexa594 FP, 6 h. Potency, µM (highest dose often 57.7 µM), inactives show top-dose activity, negative = inhibition, most hits filed as inhibitors. 280,000 tested, 0.39% active. AID 1468, 2008; note: potency is the fitted concentration of half-maximal effect; nearly all actives have a fitted effect of over 55% in size
Target sequence (P10636 561-689 P618L limits assumed): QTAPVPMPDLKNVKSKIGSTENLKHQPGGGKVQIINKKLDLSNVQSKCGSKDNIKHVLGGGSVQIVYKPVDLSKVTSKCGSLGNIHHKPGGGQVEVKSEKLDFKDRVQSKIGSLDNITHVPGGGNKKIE
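Steps: dispense K18 P301L tau (15 uM plus 0.24 uM Alexa 594 tracer, final) in pH 7 sodium acetate; add compound; add heparin (20 uM final); incubate 6 hr, 37 C; add ThT (30 uM final); after 1 hr ambient, read FP.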
FBPA coupling cs – qHTS Assay for Inhibitors of Fructose-1,6-bisphosphate Aldolase from Giardia Lamblia: Coupling assay counterscreen | 290,000 tested, 0.67% active | AID 2472, 2010 | coupling enzyme system counterscreen, AmpLite Red fluorescence | activity change, negative = inhibition, % at 58.2 µM, hits read low; in the data active = activity change below about -30%
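Activity here indicates interference with the coupling reaction, not aldolase inhibition. Compounds at 57.5 uM final met coupling enzymes for 10 min at RT; substrate and AmpLite Red detection followed, with a 525/598 nm fluorescence read after 20 min.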
Tau fibril ThT – qHTS for Inhibitors of Tau Fibril Formation, Thioflavin T Binding; AID 1460, 2008; 270,000 tested, 2.1% active; Microtubule-associated protein tau (Homo sapiens), P10636; recombinant tau K18 P301L, heparin-induced fibrillization, ThT fluorescence; Potency, µM (doses to about 57.4 µM), without a hit: at the highest dose activity, negative = inhibition, usual class: inhibitors; note: potency is the fitted concentration of half-maximal effect; nearly all actives have a fitted effect of over 55% in size
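ThT emission at 510 nm, taken 1 hr after adding 30 uM dye, quantifies aggregates formed when 20 uM heparin acts on human tau K18 P301L for 6 hr at 37 C.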
Sfp PPTase inh – qHTS Assay for Inhibitors of Bacillus subtilis Sfp phosphopantetheinyl transferase (PPTase). 310,000 tested, 3.5% active. Biochemical Sfp PPTase activity, qHTS. AID 1490, 2009. Potency, µM, for the others: largest response in the series, negative = inhibition, actives largely listed as inhibitors. 4'-phosphopantetheinyl transferase ffp (Bacillus subtilis), Q9F4F7;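 note: the enzyme is Sfp with the accession as filed and its product quenches rhodamine fluorescence; potency is the fitted concentration of half-maximal effect; 0% = enzyme reaction without inhibitor and -100% = no enzyme wells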
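With Hepes-Na pH 7.6 buffer containing 10 mM MgCl2, Sfp (15 nM) modified BHQ-2-YbbR (12.5 uM) using rhodamine-CoA (5 uM). Two reads 30 minutes apart at 525/598 nm yielded each well's rate.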
Tau fluor counter – Counterscreen qHTS for Inhibitors of Tau Fibril Formation, Fluorescence Polarization. Potency, µM (doses to about 57.7 µM), for the others: at the top dose activity change, negative = decrease. 280,000 tested, 0.93% active. AID 1463, 2008. tau K18 P301L Alexa594 fluorescence, heparin fibrillization; note: potency is the fitted concentration of half-maximal effect; nearly all actives have a fitted effect of over 55% in size
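Human tau K18 P301L (15 uM unlabeled, 0.24 uM Alexa 594-labeled) in 100 mM sodium acetate pH 7 with 20 uM heparin, 6 hr at 37 C. ThT 30 uM added, 1 hr ambient; Alexa 594 FP and total fluorescence read at 555/632 nm.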
* marks the source's active call; other numbers are inactive results; ? = inconclusive; nt = not tested or not shown; [ ] = remark or other dose. Hits are enriched below; roughly 5.2% of the tested compounds scored in any of these assays. Unless noted, calls come from the whole dose curve; as a rule, active = well fitted curve in the direction sought with a large enough effect; inconclusive = small, poorly fitted or top-dose-only effect, or another doubt; inactive = no such curve, though single readings can be large; an effect the other way counts as inactive or inconclusive. Unless noted, % is set by controls: 0 for no effect and ±100 for the full control effect.

SMILES	Tau fibril FP	FBPA coupling cs	Tau fibril ThT	Sfp PPTase inh	Tau fluor counter
COc1ccccc1C1C(C#N)=C(N)Oc2cc(C)n(Cc3ccccn3)c(=O)c21 (stereo not drawn)	-10%	-21	?	50µM*	-11%
Cc1cccc(/C=N/NC(=O)Cn2nccc2C)n1	-6%	0	-14%	50µM*	-8%
N#Cc1ncc(-c2ccc3c(c2)OCCOCCOCCOCCOCCO3)nc1C#N	?	3	22µM*	3%	-10%
c1ccc(-c2cn3nc4c(nc3n2)CCCC4)cc1	?	-11	?	79µM*	?
CCOc1cc(/C=N/NC(=O)c2ccc(-c3csc(Nc4ccc(C)cc4)n3)cc2)ccc1OCC(=O)O	7%	3	2.8µM*	?	?
O=C1C=C[C@@H](O)[C@@H]2[C@H]3C(=O)N(c4ccc(F)cc4F)C(=O)[C@@H]3CC[C@@H]12	6%[11.6 µM]	1	-12%[11.5 µM]	-3%	2%[11.6 µM]
CC(/C=C1\SC(=S)N(NS(=O)(=O)c2ccccc2)C1=O)=C\c1ccccc1	?	4	10µM*	2%	-29%
CCN(CC)c1cc(C)c2cc(NC(=O)/C=C/c3ccc(C)cc3)ccc2n1	2%	nt	?	nt	16µM*[quencher]
COc1ccc(OC)c(C(=O)CSc2ncc3c(n2)-c2ccccc2N(Cc2ccccc2C)S3(=O)=O)c1	-16%	nt	3%	nt	-8%
Cc1nnc(N2CCN(c3ccccc3)CC2)c2c1nnn2Cc1ccc(F)cc1	6%	nt	-5%	nt	-13%
O=C(CN1CCN(S(=O)(=O)N2CCCCCC2)CC1)Nc1cc(Cl)ccc1Cl	nt	2	nt	5%	nt
Cc1ccc(C(=O)N[C@@H](C)CN2C3=NC[C@H](C(C)C)N3C[C@H]2Cc2ccc(O)cc2)cc1Br	5%	-6	9%	40µM*	-1%
Oc1ccc(N2CCN(Cc3nc4ccccc4[nH]3)CC2)cc1	nt	-5	nt	56µM*	nt
COc1ccc(C(=O)N2CCCC(CCC(=O)NCc3ccc(F)c(F)c3)C2)cc1F (stereo not drawn)	-2%	1	-4%	13%	-1%
COc1cccc(-c2nc(SCC(=O)Nc3ccc4c(c3)OCCO4)c(-c3ccccc3)[nH]2)c1	-10%	nt	?	nt	5.6µM*[quencher]
CC[C@H](CC[C@@H](C)C1CC[C@H]2[C@@H]3CC=C4C[C@@H](O)CC[C@]4(C)[C@H]3CC[C@]12C)C(C)C (stereo partly drawn)	-2%	-2	-3%	11%	-5%
CC(C)(C)c1ccc(C(=O)N2CCC(c3nc4ccccc4o3)CC2)cc1	-8%	nt	-15%	nt	-11%
O=S(=O)(c1ccc(C2=CSC3=NCCN23)cc1)N1CCOCC1	-14%	0	-15%	56µM*	-4%
CSc1nnc(-c2ccccc2SC)o1	-6%	0	3%	?	2%
COc1ccc(C)cc1NC(=O)CSc1nnc(COc2ccccc2)n1Cc1ccco1	-3%	1	?	79µM*	-15%
O=C(NNc1cc(Br)c(O)c(Br)c1)c1ccccc1	16µM*	-21	5µM*	-56%	?
O=[N+]([O-])c1ccccc1/C=N/n1c(C2CCCCC2)n[nH]c1=S	-6%	-3	1%	50µM*	-2%
C=CCOC(=O)C1=C(C)OC(N)=C(C#N)C1c1ccccc1F (stereo not drawn)	-7%	1	-13%	9%	-23%
CC(C)CCCCCCNC(=S)Nc1ccc(S(=O)(=O)N2CCOCC2)cc1	25µM*	-6	15%	31%	?
Brc1ccc(-c2cn3nc4c(nc3n2)CCCC4)cc1	?	-7	18µM*	?	?
SMILES	Tau fibril FP	FBPA coupling cs	Tau fibril ThT	Sfp PPTase inh	Tau fluor counter
CCC(=O)Nc1nc(C)c(-c2csc(Nc3cccc(C(=O)O)c3)n2)s1	6%	-8	4µM*	20µM*	-21%
NS(=O)(=O)c1ccc(-c2ccc(C=O)o2)cc1	2%	-1	-6%	12%	4%
O=[N+]([O-])c1cc(C(F)(F)F)cc([N+](=O)[O-])c1NCCNC(=S)Nc1cccc(F)c1	-7%	-3	?	4%	8.9µM*[quencher]
CC(C)Cc1nc(S(=O)(=O)c2ccc(Cl)cc2)c(N2CCOCC2)o1	?	1	?	40µM*	-17%
COC(=O)c1[nH]c(C)c(/C(O)=C2\C(=O)C(=O)N(CCCN3CCOCC3)C2c2ccccn2)c1C (stereo not drawn)	-9%	-20	?	50µM*	-22%
CCOC(=O)c1c(NC(=O)/C=C/C(=O)O)sc(C)c1-c1ccc(Cl)cc1	?	18	32µM*	12%	-10%
CNC(=S)N(CCc1c(C)[nH]c2ccc(Cl)cc12)Cc1cc(OC)c(OC)c(OC)c1	-4%	1	-4%	1%	-6%
Cc1nnc(C)n1/N=C/c1ccc(-c2ccccc2Cl)o1	nt	9	nt	-19%	nt
CC(C)Cn1c(/C=N/Nc2nc3ccccc3[nH]2)nc2ccccc21	13%	0	?	-11%	28µM*[quencher]
O=C(OCc1cc(=O)n2nc(C3CC3)sc2n1)c1ccc(NC(=O)c2ccccc2Cl)cc1	14%	nt	-11%	nt	-12%
COc1cccc2c1cc1c(=O)n(CC(=O)N3CCN(c4cccc(C)c4)C(C)C3)nc(C)n12 (stereo not drawn)	3%	nt	-5%	nt	-6%
CCCCN(CC)CCOc1cccc2ccccc12	-6%	nt	-7%	?	-14%
O=C1C2CC(O)CN2C(=S)N1Cc1ccccc1 (stereo not drawn)	-2%	-2	-19%	50µM*	-17%
CCCn1c(C)nc2c(NCCCN(CCO)CCO)nc(C)nc21	2%	0	-8%	43%	-8%
O=C(CCCC(=O)N/N=C\c1ccccn1)N/N=C\c1ccccn1	0%	-1	3%	40µM*	0%
NS(=O)(=O)c1cccc(NC(=O)c2cc(=O)c3ccccc3o2)c1	nt	1	nt	-6%	nt
Cc1ccc(-n2c3c(c(=O)[nH]c2=O)C(NS(=O)(=O)c2ccc(C)cc2)(C(F)(F)F)C(=O)N3)cc1 (stereo not drawn)	7%	-1	-11%	15%	-12%
CC(=O)Nc1nc(C)c(-c2csc(Nc3ccccn3)n2)s1	?	-1	?	-9%	?
COc1ccccc1NC(=O)C1=C(C)Nc2nc(-c3ccco3)nn2C1c1ccccc1F (stereo not drawn)	2%	nt	-14%	nt	-29%
C/C=C/C(=O)[C@@H](C)[C@@H](/C=C/C[Si](C)(C)C)C(C)C	nt	5	nt	0%	nt
COc1ccccc1Cn1c(=S)[nH]c2cc(C(=O)NCCCN3CCOCC3)ccc2c1=O	nt	1	nt	-11%	nt
O=C1/C(=C/Nc2ccc3c(c2)OCO3)CCc2ccccc21	?	-40*	1.6µM*	35µM*	7.9µM*[quencher]
Cc1ccc(-c2ccc(/C=N\NC(=O)C3C(=O)NCC3c3ccccc3)o2)cc1Cl (stereo not drawn)	3%	0	-11%	50µM*	-28%
COc1cc(CNCc2ccncc2)cc(Br)c1OCc1ccccc1F	-2%	2	-2%	-4%	-11%
O=C1CCCC2[C@@H]3CCC[N@+]4([O-])CCC[C@H](CN12)C34 (stereo partly drawn)	?	3	-7%	-10%	-5%
CC(=O)OCC(NC(=O)C(C)NC(=O)OC(C)(C)C)C1OC(n2ccc(=O)[nH]c2=O)C(OC(C)=O)C1OC(C)=O (stereo not drawn)	nt	2	nt	-16%	nt

Compound activity deposited in PubChem by National Center for Advancing Translational Sciences (NCATS).
